Only some compounds are listed: those with a hit (about 3.6% of all), similar ones and a draw of the others.
Pf apPOL inh: Pf-apPOL DNA polymerase inhibition; Recombinant Pf-apPOL, molecular beacon fluorescence, 1.5 h; inhibition, % at 10 µM; hit rate 0.25% among 210,000
mHTT CaM bind: mHTT-calmodulin interaction abrogation | hit rate 3.6% among 190,000 | AlphaScreen His-mHTT/GST-CaM binding, luminescence | inhibition, % at 15 µM | P42858
Of the large screens only hits and unclear results are named; the others gave an inactive call. No stated cut-off is given here; in the data, active means inhibition above about 50%; inactive means the rest.

COC(=O)c1ccc(NC(=O)Cc2csc(NC(=O)c3ncccn3)n2)cc1	mHTT CaM bind 98
Cc1ccc(-c2cc(-c3ccccc3)nc(NN)n2)cc1	none
O=[N+]([O-])c1ccc(N2CCN(c3ccccc3Cl)CC2)c([N+](=O)[O-])c1	none (no result: mHTT CaM bind)
CCOCC(=O)N1CCCC(c2ccnc(Nc3ccccc3C)n2)C1 (stereo not given)	none
O=C(CN1CCC(c2nc(-c3ccccc3Cl)no2)CC1)Nc1ccccc1Cl	none
Cc1ccc(-c2nn(-c3ccccc3)cc2C2SCC(=O)N2Cc2ccccc2)o1 (stereo not given)	mHTT CaM bind 94
CCCc1cc(C2CCCN2C(=O)Cn2cc(Cl)cn2)no1 (stereo not given)	none
O=C(CN1C(=O)C(c2ccc(F)cc2)=NC12CCCC2)Nc1ccc(Cl)cc1	none
CC(C)[C@@H](COc1ccccc1)N1CCN(Cc2ccccc2)CCC1=O	none
CCc1ccc(S(=O)(=O)N2CCC(c3noc(-c4ccccc4C)n3)CC2)cc1	none
COCC(=O)N1CCc2c(c(-c3nc(-c4ccccc4)no3)nn2C)C1	none
CC(C)CCNC(=O)C1(C)CCC(=O)N1CCCN1CCN(c2ccccc2F)CC1 (stereo not given)	none
O=C1CSC(c2ccc(Br)cc2)N1Cc1ccco1 (stereo not given)	none
Cc1c(C)n(CC(O)CNc2ccccc2)c2ccccc12 (stereo not given)	mHTT CaM bind 54
COc1cccc(C2=N/C(=C\c3ccco3)C(=O)O2)c1	Pf apPOL inh 61
CC1=NN(c2ccc(Br)cc2)C(=O)/C1=C/c1ccc(N(C)C)cc1	none
Cc1cc(NC(=O)C2CCN(C(=O)COc3ccccc3F)CC2)no1	none
O=C(Nc1ccc2nn(-c3ccc(Cl)cc3)nc2c1)c1cccs1	none
O=C1C=CC(=NOC(=O)c2ccc([N+](=O)[O-])cc2)C=C1	none
Cc1ccnc(NS(=O)(=O)c2ccc(NC(=O)c3ccc(-n4ccnc4)nn3)cc2)n1	none
O=C(N1CCN(c2ccc([N+](=O)[O-])cc2)CC1)C12CC3CC(CC(C3)C1)C2	none
CCCNC(=O)c1oc2c(c1C)-c1nc(C)sc1CC2	none
Cn1c(=O)c2c(nc3n(Cc4ccccc4)c(-c4cccs4)cn23)n(C)c1=O	none
Cn1nc([N+](=O)[O-])c(I)c1I	none
CC1(C)NC(=O)N(CN2CCN(CN3C(=O)NC(C)(C)C3=O)CC2)C1=O	none
CC(C)c1ccc(NC(=O)CSc2ccccn2)cc1	none
Cc1ccc(-c2cn3cc(C(=O)NC(C)c4cccnc4)ccc3n2)cc1 (stereo not given)	mHTT CaM bind 51.4
CCN(C)c1cc2c(c3c1ccn3C)C1CCC2C1 (stereo not given)	mHTT CaM bind 53
O=C1CCCC(=O)N1c1ccc(N2CCC(O)(c3cccc(C(F)(F)F)c3)CC2)c([N+](=O)[O-])c1	mHTT CaM bind 93
Cn1c(=O)c2c(-c3ccccc3)n(Cc3ccccc3)cc2n(C)c1=O	none
O=C(Cc1ccccc1)N1CCC(Nc2cccn3ncnc23)CC1	none
CC(=O)N1CC(=O)NC(=Cc2cccnc2)C1=O	Pf apPOL inh 52.4 (no result: mHTT CaM bind)
Cc1ccc(CNC(=O)C2CCN(c3ccc(N4CCCCC4)nn3)CC2)cc1	none
CCOc1ccc(NC(=O)N2CCC(N3CCN(Cc4ccc(C)cc4)C3=O)CC2)cc1	none
CCOc1ccccc1NC(=O)c1cc(S(=O)(=O)N2CCc3ccccc3C2)ccc1F	none
COc1ccccc1C(NC(=O)C1CCCCC1)c1ccc2cccnc2c1O (stereo not given)	mHTT CaM bind 100
CN1CCN(C2C3CC4CC(C3)CC2C4)CC1 (stereo not given)	none
N#CC=C(Nc1ccc(F)cc1F)c1ccccc1Cl	none (no result: mHTT CaM bind)
Cc1ccc(N2NC(=O)/C(=C\c3ccc(Cl)cc3Cl)C2=O)cc1Cl	mHTT CaM bind 90
O=C(Nc1cnc(N2CCCCC2)nc1)c1ccc(F)c(F)c1	none
O=C1/C(=C/c2cccnc2)CC/C1=C\c1cccnc1	none
CCN(CC)S(=O)(=O)c1ccc2[nH]c(=O)c(=O)[nH]c2c1	none
Cc1ccnc(Nc2nc(-c3sc(N)nc3C)cs2)c1	mHTT CaM bind 66
COc1ccc(C(=O)Nn2cnnc2)cc1[N+](=O)[O-]	none
O=C(COc1ccc(Cl)cc1Cl)Nc1nnc(COc2ccccc2)o1	mHTT CaM bind 97
Cc1ccc(CNC(=O)N2CCC(N3CCN(Cc4ccc(C)cc4)C3=O)CC2)cc1	none
O=C1C=CC(=NS(=O)(=O)c2ccc(Br)cc2)C=C1	none
CCOc1ccc(-n2c(SC(CC)C(=O)N(CC)CC)nc3n[nH]c(C)c3c2=N)cc1 (stereo not given)	mHTT CaM bind 52
CCOc1ccccc1NS(=O)(=O)c1cc(Br)cc2c1N(C(C)=O)C(C)C2 (stereo not given)	none
COC(=O)c1cccc(C(=O)N2CCN(c3cc(Cl)ccc3C)CC2)n1	mHTT CaM bind 97
CCOc1cc(/C=C2/N=C(c3ccccc3Cl)OC2=O)ccc1OC	none
CCCCC1=NN(C(=O)c2ccccc2Cl)C(O)(C(F)(F)F)C1 (stereo not given)	none
Cc1ccc2c(C(=O)NCc3ccc(C)o3)cc(NC(=O)C3CCC3)cc2n1	mHTT CaM bind 64
c1cc(CNc2ccc3c(c2)CCC3)ccn1	none
COc1cc(/C=C2/SC(=Nc3ccccc3)NC2=O)ccc1OCC#N	mHTT CaM bind 54
Cc1cc2nn(-c3ccccc3)nc2cc1NC(=O)c1ccc(C)c([N+](=O)[O-])c1	none
O=C(O)C1CC(=O)N(C2CCCC2)C1 (stereo not given)	none
O=C(NCCc1ccccc1)N1CCCC1c1ccc(Cl)cc1 (stereo not given)	none
Cc1ccc(NCc2ccc([N+](=O)[O-])cc2)cc1C	mHTT CaM bind 60
Cc1ccc(CN2CCc3c(cc(C(=O)NCc4ccco4)n3C)C2)cc1	mHTT CaM bind 62
CC1(C)C2CCC1(C)C(OCC(O)CN1CCN(c3cccc(C(F)(F)F)c3)CC1)C2 (stereo not given)	mHTT CaM bind 93.3
Cc1cccc(C(=O)NCc2ccccc2)c1	none
COc1cccc(CNC(=O)Cn2c3ccc(F)cc3c(=O)n2C(C)(C)C)c1OC	none
CC(C)n1c2ccc(Br)cc2c2nc3ccccc3nc21	Pf apPOL inh 82
CCOc1ccc(NC(=O)C(C)Oc2ccccc2)cc1 (stereo not given)	none
O=C(CN1C(=O)C(c2ccccc2)=NC12CCCCCC2)Nc1ccccc1	none
COCCc1nc(C2CCCN(Cc3cccc(C#N)c3)C2)n[nH]1 (stereo not given)	none
CC1CC(C)CN(C(=O)c2ccc(Cl)cc2[N+](=O)[O-])C1 (stereo not given)	none
N#CC1=C2N=C(N)c3c(sc4c3CCCCC4)N2C2=C(C(=O)CCC2)C1c1cccnc1 (stereo not given)	mHTT CaM bind 61.0
O=C(CN1C(=O)/C(=C/c2cccc(Br)c2)Oc2ccccc21)NCc1cccnc1	none
S=C(Nc1ccc(Cl)cc1)O[C@H]1CCC12CCC(c1ccccc1)CC2 (stereo not given in full)	none
O=C(C[C@H]1C(=O)N(CCc2ccccc2)C[C@@H]1Cc1ccccc1)Nc1ccc(Br)cc1	none
